# Compound activity deposited in PubChem by The Scripps Research Institute Molecular Screening Center.
# Sampled rows, rich in hits. Any-hit rate of the full collection: about 3.4%.
# TEAD-YAP block = TEAD-YAP interaction inhibition; actives 1.4% (n = 640,000); inhibition, % at 9.12 µM; HEK-TIYL cells, TEAD-Gal4/YAP UAS-luciferase luminescence; in the data active = inhibition above about 32%;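 note: 0% = median of test compound wells and 100% = reference inhibitor wells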
# FBW7 act = activators of human E3 ligase FBW7. Q969H0. AlphaScreen FBW7–phospho-cyclin E peptide binding, activator screen. normalized activity (activation), % at 26.1 µM. actives 0.13% (n = 650,000). AID 1259310; in the data active = normalized activity above about 1.9%;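 note: purified mutant Fbw7 with reduced substrate affinity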
# GPR151 ag = human GPR151 activation; Q8TDV0; PathHunter beta-arrestin GPR151 cells, luminescence; activation, % at 11.2 µM; actives 1% (n = 650,000); in the data active = activation above about 4.9%;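 note: 0% = median of compound wells and 100% = cells with positive control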
# MITF inh = blocks human microphthalmia-associated transcription factor; O75030; AlphaScreen MITF homodimerization, bead proximity signal; inhibition, % at 2.6 µM; actives 0.91% (n = 650,000); in the data active = inhibition above about 50%;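 note: 0% = vehicle wells with protein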
# Target sequence (O75030 whole entry, looked up): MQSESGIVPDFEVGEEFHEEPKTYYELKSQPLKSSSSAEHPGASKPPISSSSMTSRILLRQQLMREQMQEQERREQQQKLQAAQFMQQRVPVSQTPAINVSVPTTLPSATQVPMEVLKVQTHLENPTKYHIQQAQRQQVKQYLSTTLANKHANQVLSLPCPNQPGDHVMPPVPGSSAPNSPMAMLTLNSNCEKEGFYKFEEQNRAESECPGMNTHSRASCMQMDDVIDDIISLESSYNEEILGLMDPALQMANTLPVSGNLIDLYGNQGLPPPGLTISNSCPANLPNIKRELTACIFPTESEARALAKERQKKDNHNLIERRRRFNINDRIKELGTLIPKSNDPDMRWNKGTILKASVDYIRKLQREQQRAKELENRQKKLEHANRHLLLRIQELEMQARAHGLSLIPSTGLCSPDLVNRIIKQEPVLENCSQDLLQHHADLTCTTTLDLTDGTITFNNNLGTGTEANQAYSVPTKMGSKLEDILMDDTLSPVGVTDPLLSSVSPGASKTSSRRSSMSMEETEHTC
# * marks the source's active call; other numbers are inactive results; ! = not confirmed by another sample.
SMILES,TEAD-YAP block,FBW7 act,GPR151 ag,MITF inh
Cc1ccc(NC(=O)c2sc3cc(C)ccc3c2Cl)cc1,-37,0,1,-8
O=C1NC(=S)N/C1=C/c1ccc(-c2ccc3c(c2)C(=O)OC3)o1,4,2.5*,-1,-43
CN(C)CCOCCOc1ccc(Cl)cc1C(C)(C)C,-8,0,0,3
NCCCCC1(c2ccccc2)C(=O)Oc2ccccc21 (configuration not stated),1,0,-1,12
COCCNc1ccnc2c(-c3ccc(F)c(Cl)c3)cnn12,-1,1.9*,0,2
C/C(=N\NC(=O)c1ccc(O)c(O)c1)c1ccc(Br)c([N+](=O)[O-])c1,32*,0,-2,20
COc1cc(S(=O)(=O)N2CCc3ccccc32)c(OC)cc1Cl,45*,0,1,-3
CCOc1ccccc1NC(=O)C(C)Oc1ccccc1 (configuration not stated),-1,0,0,-13
Cc1cc(C)cc(NC(=O)CCN2CCc3ccccc3C2)c1,-5,0,-1,-1
COc1ccc(C(=O)Nn2c(SCC(=O)NCCc3ccccc3)nc3ccccc3c2=O)cc1,71*,0,2,-2
S=c1nc2c(n[nH]1)c1ccccc1n2Cc1ccccc1,-9,0,1,3
COc1cccc(NC(=O)c2cc(C(C)C)n(-c3nc4ccccc4s3)n2)c1,48*,0,0,-11
CC(=O)c1ccc(NC(=O)Nc2cccc(C(=O)O)c2)cc1,51*,0,4,-1
CCOc1ccc(C2Oc3c(cccc3OC)C=C2[N+](=O)[O-])cc1OC (configuration not stated),14,1,-1,12
COc1ccc(CCNC(=O)C2CCN(c3ccc(Nc4ccc5ncccc5c4)nn3)CC2)cc1,-6,0,2,0
CCS(=O)(=O)N1CCN(Cc2cccc(C)c2)CC1,1,0,0,45
NS(=O)(=O)c1ccc(Nc2nccc(-c3cccc(Nc4ccccc4)c3)n2)cc1,54*,0,3,1
O=C(NN=C1CCCCC1)c1n[nH]c2c1CCC2,57*,0,-1,18
Cc1nc(CN(C)C(=O)c2cc(COc3ccc4ncccc4c3)on2)cs1,37*,0,3,3
CC(C)c1ccccc1NC(=O)CCc1csc(NC(=O)c2ccc(F)cc2)n1,23,0,1,1
CC(C)CC(=O)Nc1ccnn1C1CCN(CC2=CC[C@H]3C[C@@H]2C3(C)C)CC1,4,0,0,4
CN1CCN(c2ncn(-c3ccc(Nc4nccc(-c5cc(F)cc(N(C)C)c5)n4)cc3)n2)CC1,35*,0,0,2
O=C(CN1Cc2ccccc2C1)N1CCc2c(nc(N3CCOCC3)[nH]c2=O)C1,-9,0,-1,4
COc1ccc(Cc2nnc(Nc3cccc(Cl)c3)[nH]c2=O)cc1,34*,0,1,3
COc1ccc(Cc2cnc(NC(=O)/C=C/c3ccccc3)s2)cc1,56*,0,2,-2
SMILES,TEAD-YAP block,FBW7 act,GPR151 ag,MITF inh
C[C@H](c1ccccc1)n1c(=O)[nH]c2ncc(-c3ccc(C(=O)N4CCN(C)CC4)cc3)nc21,5,0,-2,1
CCCc1nc2ccccc2n1CC(=O)Nc1ccc(F)cc1,-31,0,0,6
COc1ccc(N2CCN(C(=O)c3ccc(CS(=O)c4ccc(C)cc4)o3)CC2)cc1 (configuration not stated),56*,0,0,-1
O=C(CN1CCC(Cc2ccccc2)CC1)NNC(=O)c1ccc(Br)cc1,-1,1,0,12
CCOc1ccc(C(=O)Oc2ccc(-c3nc4ccc(C)cc4s3)cc2)cc1Br,37*,0,-1,17
CCOc1ccccc1N=CC1=C(O)CC(c2ccccc2)CC1=O (configuration not stated),5,2.0*!,1,3
COc1ccc(C2(C(=O)NC(C)c3nc(-c4cccnc4)n[nH]3)CCCCC2)cc1 (configuration not stated),1,0,0,1
COc1cc(NC(=O)c2cncc(-c3cccs3)c2)cc(OC)c1OC,39*,0,0,7
CC(C)C(=O)NCCc1nnc2n1CCN(Cc1cc3ccccc3o1)CC2,7,0,0,8
Nc1cccc(F)c1Nc1ccc2c(cnn2-c2cccc(C(=O)NCCN3CCOCC3)c2)c1,79*,0,0,-14
Cc1ccc(C(=O)N2CCN3C(=O)[C@H](C)N(C)C(=O)[C@H]3C2)cc1,-5,0,2,5
O=C(O)CCC(=O)c1cccs1,11,0,0,12
COc1ccc(C(=O)OCc2cc([N+](=O)[O-])ccc2Cl)cc1,-5,0,-1,4
Cc1ccc(NC(=O)N(Cc2cc3cc4c(cc3[nH]c2=O)OCCO4)CC2CCCO2)cc1 (configuration not stated),55*,0,1,8
Cc1cc(C)[n+]2nc(SCC(=O)Nc3ccc(SC(F)F)cc3)sc2n1,-4,1,-1,8
C=CCn1c(SCC(=O)OCC)nc2sc(C)c(C)c2c1=O,-2,0,0,-24
Cc1sc2nc(-c3cccnc3)nc(NCCSCc3ccco3)c2c1C,68*,0,0,3
CCCN1CCN(C(=O)Cn2nc(C)n3cccc3c2=O)CC1,4,0,-1,4
Cc1ccc2oc(-c3ccccc3)cc(=NCCCO)c2c1,5,0,-1,-1
CCOc1ccc(-c2cc(=O)c3ccc(NC(=O)c4ccncc4)cc3o2)cc1,-9,0,1,0
CC(C)c1ccc2oc(-c3ccc(Cl)c(N)c3)nc2c1,83*,0,-6,2
CN1CCCC(OC(=O)c2cc(Cl)ccc2Cl)C1 (configuration not stated),-6,0,0,-6
Cc1nn2c(=O)c3c4c(sc3nc2c2ccccc12)CCCC4,52*,0,0,2
Cc1ccc(N2C(=O)C3CCCCC3C2=O)cc1 (configuration not stated),5,0,1,-2
CC1Oc2nc3ccccc3cc2CN(Cc2ccc(F)cc2)C1=O (configuration not stated),32*,0,-1,-1
SMILES,TEAD-YAP block,FBW7 act,GPR151 ag,MITF inh
C=CCc1cc(/C=C2/SC(=O)N(CC(=O)OC)C2=O)cc(OCC)c1O,-7,0,2,-4
COc1ccc(C(=O)N2CCCCC2c2nc3ccccc3[nH]2)cc1Cn1cccn1 (configuration not stated),-12,0,1,-7
Cc1cc(C(=O)N/N=C/c2ccc([N+](=O)[O-])o2)n[nH]1,32*,1,-1,23
COc1ccc(-c2cnc3ccc(NC4CCC(O)CC4)nn23)cn1 (configuration not stated),36*,0,2,-13
Cc1cc(N2CCCC(C(=O)NC3CCCC3)C2)n2ncnc2n1 (configuration not stated),-8,0,0,-5
c1ccc(-n2cnc3c(Nc4ccc(N5CCOCC5)cc4)nc(Nc4ccccn4)nc32)cc1,58*,0,0,2
